This passage reports Potency and outcome results from PubChem BioAssay (NCATS).

Assay [1] is described as follows: P-glycoprotein substrates identified in KB-3-1 adenocarcinoma cell line, qHTS therapeutic library screen (AID 1346986). Further: nearly all actives have a fitted effect of over 60% in size.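 Further: potency is for cytotoxicity meaning loss of cell viability.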 Summed up: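 72 h cell-killing screen, 500 cells/well, CellTiter-Glo luminescence. Paired lines KB-3-1/KB-8-5-11; P-gp dependence checked by tariquidar co-treatment and HEK-293 MDR-19 versus empty-vector cells.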
A short description of assay [2]: P-glycoprotein substrates identified in KB-8-5-11 adenocarcinoma cell line, qHTS therapeutic library screen (AID 1346987). Further: nearly all actives have a fitted effect of over 65% in size. Summed up:
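Luminescence from CellTiter-Glo, read 5 min after addition, quantified survival of KB-8-5-11 (P-gp-overexpressing) cells exposed to compounds for 72 h. AC50 was derived from concentration-response curves.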

Results filed as inconclusive are left out. Unmarked numbers belong to inactive results. The source made the active and inactive calls. The call rests on the fitted dose curve; in most records, active means well fitted curve in the direction sought with a large enough effect; inconclusive means small, poorly fitted or top-dose-only effect, or another doubt; inactive means no such curve, though single readings can be large; an effect the other way counts as inactive or inconclusive. Where a SMILES comes first, the peptide text is derived from it. [ ]: non-standard residue; d: D form.
Potency means the concentration at half of the fitted maximal effect.

Consider `C=C1CCC[C@]2(C)C[C@]3(O)OC(=O)C(C)=C3C[C@@H]12`, for which the Potency entry in assay [1] and in assay [2] was “inactive” in each case.
Turning to `CCc1c(CC(N)=O)c2cc(OCCCP(=O)(O)O)ccc2n1Cc1ccccc1`, the Potency entry in assay [1] and in assay [2] was “inactive” throughout.
In the case of `C[C@@H]1C[C@H]2[C@@H]3CCC4=CC(=O)C=C[C@]4(C)[C@@]3(F)[C@@H](O)C[C@]2(C)[C@@]1(O)C(=O)COP(=O)(O)O`, the Potency result in assay [1] and in assay [2] was “inactive” in each case.
Take `CCC(C)C(=O)O[C@@H]1[C@@H](O)[C@@H](O[C@H]2O[C@H](CO)[C@@H](O)[C@H](O)[C@H]2O)O[C@H](CO)[C@H]1O` (stereo not given in full): the Potency entry in assay [1] and in assay [2] was “inactive” in each case.
In the case of `CC(=O)C1CCC2(C)C3=C(CCC12C)C1(C)CCC(=O)C(C)(C)C1CC3` (stereo not given), the Potency entry in assay [1] and in assay [2] was “inactive” in each case.
Take `CC(=O)N[C@H](Cc1ccc(O)cc1)C(=O)N[C@H](CCCN=C(N)N)C(=O)N[C@H](Cc1ccccc1)C(N)=O` (Ac-[dY]-[dR]-[dF]-NH2): the Potency result in assay [1] and in assay [2] was “inactive” throughout.
With `CC1CCC23COC(=O)C2=CC(O)CC3C1(C)CCC1=CC(=O)OC1O` (stereo not given), the Potency result in assay [1] and in assay [2] was “inactive” throughout.
Consider `O=C(/C=C/c1ccc(O)cc1)OCC1=CC2OC(=O)C3=CO[C@@H](O[C@@H]4O[C@H](CO)[C@@H](O)[C@H](O)[C@H]4O)[C@H]1[C@@H]32` (stereo not given in full), for which the Potency result in assay [1] and in assay [2] was “inactive” in each case.
For the compound `CCCCN(CCCC)C(=O)CN1C[C@H](c2ccc3c(c2)OCO3)[C@@H](C(=O)O)[C@@H]1c1ccc(OC)cc1`, the Potency result in assay [1] and in assay [2] was “inactive” in each case.
For `CCC(C)/C=C(C)/C=C/C1=CC2=C(Cl)C(=O)C(C)(OC(C)=O)C(=O)C2=CN1C1CCCCN(C(CCC(N)=O)C(=O)O)C1=O` (stereo not given), the Potency result in assay [1] and in assay [2] was “inactive” each time.
In the case of `CO[C@@H]1COCC[C@@H]1N[C@@H]1CC[C@@](C(=O)N2CCc3ncc(C(F)(F)F)cc3C2)(C(C)C)C1`, the Potency entry in assay [1] and in assay [2] was “inactive” throughout.
Consider `O=C(O)c1cc(O[C@@H]2O[C@H](CO[C@@H]3OC[C@@H](O)[C@H](O)[C@H]3O)[C@@H](O)[C@H](O)[C@H]2O)c2ccccc2c1O`, for which the Potency result in assay [1] and in assay [2] was “inactive” in each case.
With `O=C(O[C@H]1[C@@H]2C[C@@H]3OC[C@@](O)([C@H]2[C@H](O[C@@H]2O[C@H](CO)[C@@H](O)[C@H](O)[C@H]2O)O3)[C@@H]1O)c1ccccc1`, the Potency result in assay [1] and in assay [2] was “inactive” each time.
Take `CC(=O)OC[C@]12[C@H](OC(C)=O)C(=O)[C@@H]3[C@@H](OC(C)=O)[C@@]14O[C@@]3(C)COC(=O)c1cccnc1[C@@H](C)[C@H](C)C(=O)O[C@@H]([C@H](OC(C)=O)[C@@H]2OC(C)=O)[C@]4(C)O`: the Potency result in assay [1] and in assay [2] was “inactive” throughout.
Turning to `CC[C@H]1OC(=O)[C@H](C)[C@@H](O[C@H]2C[C@@](C)(OC)[C@@H](O)[C@H](C)O2)[C@H](C)[C@@H](O[C@@H]2O[C@H](C)C[C@H](N(C)C)[C@H]2O)[C@@](C)(O)C[C@@H](C)[C@@H]2N[C@@H](COCCOC)OC([C@H]2C)[C@]1(C)O`, the Potency result in assay [1] and in assay [2] was “inactive” throughout.
For `Nc1ccn([C@@H]2C(F)=C(CO)[C@@H](O)[C@H]2O)c(=O)n1`, the values for the Potency in assay [1] and in assay [2] were 3.66 µM (active) and 10.3 µM (active), respectively.
Turning to `CC1CC(=O)C2=C(O1)OC1(C)CCC3C(C)(C)C=CC(=O)C3(C)C1C2` (stereo not given), the Potency result in assay [1] and in assay [2] was “inactive” each time.
Take `O=C(/C=C/c1ccccc1)OCC1=CC[C@@H]2C(C(=O)O)=CO[C@@H](O[C@@H]3O[C@H](CO)[C@@H](O)[C@H](O)[C@H]3O)[C@H]12`: the Potency entry in assay [1] and in assay [2] was “inactive” in each case.
Regarding `CC1(C)CC[C@]2(C(=O)O)CC[C@]3(C)C(=CCC4[C@@]5(C)C[C@H](O)[C@H](O[C@@H]6OC[C@H](O)[C@H](O)[C@H]6O)[C@@](C)(CO)C5CC[C@]43C)[C@@H]2C1` (stereo not given in full), the Potency entry in assay [1] and in assay [2] was “inactive” each time.
For the compound `CC1NC(=O)CNC(=O)C(C(C)C)NC(=O)C2CCCN2C(=O)C(C(C)C)NC(=O)C(Cc2c[nH]c3ccccc23)NC1=O` (stereo not given) (cyclo(GAWVPV); configuration not given here), the Potency result in assay [1] and in assay [2] was “inactive” throughout.
For the compound `C[C@@H]1O[C@@H](O[C@H]2[C@H](O)[C@@H](C(=O)O)O[C@@H](O[C@H]3CC[C@@]4(C)C(CC[C@]5(C)C4CC=C4C6CC(C)(C)CC[C@]6(C(=O)O)CC[C@]45C)C3(C)C)[C@@H]2O[C@@H]2O[C@H](CO)[C@@H](O)[C@H](O)[C@H]2O)[C@H](O)[C@H](O)[C@H]1O` (stereo not given in full), the outcome in assay [1] and in assay [2] was “inactive [at 9.29 µM]” each time.
As to `C[C@@H]1C[C@H](O)/C=C/[C@H](O)[C@@H](O)CC(=O)O1`, the Potency result in assay [1] and in assay [2] was “inactive” in each case.
As to `CC(=O)OC[C@@]12[C@@H](OC(C)=O)C[C@@H](C)[C@](C)([C@@H]3C[C@H]4C=CO[C@H]4O3)[C@H]1CCC[C@]21CO1`, the Potency result in assay [1] and in assay [2] was “inactive” each time.
In the case of `Cc1ncc([N+](=O)[O-])n1CC(O)CN1CCOCC1` (stereo not given), the Potency result in assay [1] and in assay [2] was “inactive” throughout.
With `O=C(O)[C@H]1CCCC[C@H]1C(=O)N1CCc2ccccc2[C@H]1CN1C(=O)c2ccccc2C1=O`, the Potency entry in assay [1] and in assay [2] was “inactive” in each case.
